{
  "source": "PubChem BioAssay AID651612",
  "about": "(The Scripps Research Institute Molecular Screening Center, 2012)",
  "note": "Out of some 2,200 compounds screened, about 1,500 (68%) were called active. Rule as the data show it: active = inhibition above about 23%; inactive = the rest. So high a share suggests a set chosen from earlier hits. Only a sample is shown.",
  "data": [
    {"molecular_target": "Perilipin-5 (Homo sapiens) + 1-acylglycerol-3-phosphate O-acyltransferase ABHD5 (Homo sapiens) (UniProt Q00G26+Q8WTS1)", "sequence (Q00G26 whole entry, looked up)": "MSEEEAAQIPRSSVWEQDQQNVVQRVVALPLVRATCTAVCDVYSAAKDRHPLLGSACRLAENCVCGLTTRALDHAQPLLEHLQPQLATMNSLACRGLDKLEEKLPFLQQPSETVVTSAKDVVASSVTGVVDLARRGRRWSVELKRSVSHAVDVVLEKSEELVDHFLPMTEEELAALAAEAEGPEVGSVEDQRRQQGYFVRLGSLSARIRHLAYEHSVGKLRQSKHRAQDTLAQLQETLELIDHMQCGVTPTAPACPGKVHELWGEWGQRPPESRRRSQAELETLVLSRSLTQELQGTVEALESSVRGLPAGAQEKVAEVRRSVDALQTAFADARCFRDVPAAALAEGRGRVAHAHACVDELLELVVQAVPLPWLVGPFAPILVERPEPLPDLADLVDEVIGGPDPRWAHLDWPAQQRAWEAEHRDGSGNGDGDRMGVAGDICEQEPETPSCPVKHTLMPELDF", "sequence (Q8WTS1 whole entry, looked up)": "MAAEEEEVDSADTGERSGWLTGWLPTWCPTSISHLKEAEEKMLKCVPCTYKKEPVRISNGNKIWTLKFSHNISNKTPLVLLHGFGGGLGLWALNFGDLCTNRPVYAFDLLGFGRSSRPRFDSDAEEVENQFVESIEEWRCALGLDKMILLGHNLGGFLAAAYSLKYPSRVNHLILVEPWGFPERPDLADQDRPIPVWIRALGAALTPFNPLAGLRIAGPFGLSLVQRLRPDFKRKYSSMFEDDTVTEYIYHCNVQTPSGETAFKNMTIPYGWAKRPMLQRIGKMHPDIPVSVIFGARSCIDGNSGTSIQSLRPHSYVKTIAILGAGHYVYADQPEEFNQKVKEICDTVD", "experiment": "blockers of ABHD5 binding to perilipin-5 – biochemical, luminescence, confirmation (AID 651612);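 also: 0% = DMSO vehicle wells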", "conditions": "biochemical ABHD5-PLIN5 interaction, at 4 µM, active compounds read high", "values": [
      {"molecule": "Cc1cccc(N2C(=O)NC(=O)/C(=C\\c3cnn(-c4ccccc4)c3)C2=O)c1", "inhibition": "66.4% (active)"},
      {"molecule": "CN(C)CC1Oc2ccccc2OC1(O)c1ccccc1", "note": "(stereo not given)", "inhibition": "77.6% (active)"},
      {"molecule": "CCOC(=O)[C@]12Cc3ccccc3[C@H]1N(C1CCCCC1)C(=O)c1cc(OC)ccc12", "inhibition": "23.3% (active)"},
      {"molecule": "CCc1nnc(NS(=O)(=O)c2ccc(N=Cc3c(O)n(-c4ccccc4)c(=O)[nH]c3=O)cc2)s1", "inhibition": "7.03% (inactive)"},
      {"molecule": "COc1ccc(CN2C(=O)NC(=O)/C(=C\\c3ccc(OC)c(OC)c3OC)C2=O)cc1", "inhibition": "36.5% (active)"}
    ]}
  ]
}
